Binding signal data for 15 sequences are collected here from PMC7862700, “An all-to-all approach to the identification of sequence-specific readers for epigenetic DNA modifications on cytosine”.

Holding throughout (assay): DAPPL (digital affinity profiling via proximity ligation, sequencing); 10 mM Tris-HCl pH 7.5, 50 mM NaCl, 1 mM DTT, 4% glycerol, room temperature, 30 min; GST-TFs on glutathione beads, 16-mer random dsDNA library, 0.1% formaldehyde crosslink after washing; high values mean tight binding
In assay [1] the target is T1, ELK3 (Homo sapiens, UniProt P41970 1-407).
T1 sequence: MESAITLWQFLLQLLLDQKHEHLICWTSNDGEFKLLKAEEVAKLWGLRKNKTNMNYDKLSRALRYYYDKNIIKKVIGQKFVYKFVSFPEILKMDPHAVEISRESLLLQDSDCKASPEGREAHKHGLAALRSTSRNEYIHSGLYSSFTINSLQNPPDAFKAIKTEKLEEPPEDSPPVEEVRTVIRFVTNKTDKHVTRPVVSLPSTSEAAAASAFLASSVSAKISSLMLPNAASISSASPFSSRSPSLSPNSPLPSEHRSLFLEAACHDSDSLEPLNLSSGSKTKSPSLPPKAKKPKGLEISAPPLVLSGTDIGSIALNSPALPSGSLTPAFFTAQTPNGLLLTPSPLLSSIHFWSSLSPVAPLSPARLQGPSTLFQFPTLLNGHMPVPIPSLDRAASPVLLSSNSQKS
Particulars: protein: recombinant; tags: N-terminal GST; dsDNA, one strand shown. The method, boiled down: (§1)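 Binding signal is defined as a hexamer's read frequency for one factor over its frequency for the tag-only sample. To obtain reads, GST-fused human transcription factors were expressed in yeast, captured on glutathione beads, barcoded with DNA and pooled with that sample. Pools met 200 nmole of a 16-mer random double-stranded DNA library in Tris/NaCl/DTT/glycerol buffer for 30 min at room temperature before washing, 0.1% formaldehyde crosslinking, proximity ligation (BsaI/T4 ligase, 1 h, 37 °C), PCR and Illumina NextSeq500 sequencing.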

The target in assay [2] is HSF1 (Homo sapiens, UniProt Q00613 1-529). Particulars: protein: recombinant; tags: N-terminal GST; chain copies: 3; dsDNA, one strand shown. The procedure, abridged:
as §1

Assay [3] has as its target T2, SPIC (Homo sapiens, UniProt Q8N5J4 1-248).
T2 sequence: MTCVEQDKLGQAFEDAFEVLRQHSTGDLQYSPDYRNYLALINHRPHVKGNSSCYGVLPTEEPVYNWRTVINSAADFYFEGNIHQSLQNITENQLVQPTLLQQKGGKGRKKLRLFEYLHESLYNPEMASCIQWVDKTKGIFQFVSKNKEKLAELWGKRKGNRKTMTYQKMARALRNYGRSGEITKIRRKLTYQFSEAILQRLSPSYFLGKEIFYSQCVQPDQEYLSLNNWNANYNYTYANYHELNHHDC
Particulars: protein: recombinant; tags: N-terminal GST; dsDNA, one strand shown. The method, boiled down: as §1

Assay [4] deals with T3, ELF3 (Homo sapiens, UniProt P78545 1-371).
T3 sequence: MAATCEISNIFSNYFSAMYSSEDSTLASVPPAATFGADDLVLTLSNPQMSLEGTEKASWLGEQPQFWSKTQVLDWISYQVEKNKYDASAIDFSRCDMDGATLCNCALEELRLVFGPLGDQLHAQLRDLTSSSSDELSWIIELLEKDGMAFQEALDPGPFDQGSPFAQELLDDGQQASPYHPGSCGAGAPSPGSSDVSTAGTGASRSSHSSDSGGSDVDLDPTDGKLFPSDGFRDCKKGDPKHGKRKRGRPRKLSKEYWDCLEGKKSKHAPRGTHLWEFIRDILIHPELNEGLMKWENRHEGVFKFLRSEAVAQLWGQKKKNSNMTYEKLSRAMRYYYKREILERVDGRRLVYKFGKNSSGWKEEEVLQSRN
Particulars: protein: recombinant; tags: N-terminal GST; dsDNA, one strand shown. The method, boiled down: as §1

The target of assay [5] is CRX (Homo sapiens, UniProt O43186 1-299). The conditions noted are these: protein: recombinant; tags: N-terminal GST; dsDNA, one strand shown. The procedure, abridged: as §1
CRX, sequence (O43186 whole entry): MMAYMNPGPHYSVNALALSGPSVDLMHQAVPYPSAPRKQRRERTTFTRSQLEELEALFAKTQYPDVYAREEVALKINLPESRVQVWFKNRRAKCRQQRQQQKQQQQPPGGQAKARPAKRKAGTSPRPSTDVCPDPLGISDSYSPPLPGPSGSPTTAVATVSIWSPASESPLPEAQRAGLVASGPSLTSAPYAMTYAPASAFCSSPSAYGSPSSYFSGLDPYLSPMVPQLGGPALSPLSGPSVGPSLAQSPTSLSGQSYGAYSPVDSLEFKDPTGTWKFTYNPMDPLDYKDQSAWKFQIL
Assay [6] concerns the target T4, ELF5 (Homo sapiens, UniProt Q9UKW6-2 1-255).
T4 sequence: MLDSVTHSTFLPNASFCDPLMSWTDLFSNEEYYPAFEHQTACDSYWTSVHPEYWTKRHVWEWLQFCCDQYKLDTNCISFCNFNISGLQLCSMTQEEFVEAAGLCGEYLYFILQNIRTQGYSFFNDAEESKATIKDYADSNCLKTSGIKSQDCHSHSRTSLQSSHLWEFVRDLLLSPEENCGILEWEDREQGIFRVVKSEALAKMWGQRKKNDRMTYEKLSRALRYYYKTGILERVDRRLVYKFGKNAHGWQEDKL
The conditions noted are these: protein: recombinant; tags: N-terminal GST; dsDNA, one strand shown. The method, boiled down: as §1

HSF1, sequence (Q00613 whole entry): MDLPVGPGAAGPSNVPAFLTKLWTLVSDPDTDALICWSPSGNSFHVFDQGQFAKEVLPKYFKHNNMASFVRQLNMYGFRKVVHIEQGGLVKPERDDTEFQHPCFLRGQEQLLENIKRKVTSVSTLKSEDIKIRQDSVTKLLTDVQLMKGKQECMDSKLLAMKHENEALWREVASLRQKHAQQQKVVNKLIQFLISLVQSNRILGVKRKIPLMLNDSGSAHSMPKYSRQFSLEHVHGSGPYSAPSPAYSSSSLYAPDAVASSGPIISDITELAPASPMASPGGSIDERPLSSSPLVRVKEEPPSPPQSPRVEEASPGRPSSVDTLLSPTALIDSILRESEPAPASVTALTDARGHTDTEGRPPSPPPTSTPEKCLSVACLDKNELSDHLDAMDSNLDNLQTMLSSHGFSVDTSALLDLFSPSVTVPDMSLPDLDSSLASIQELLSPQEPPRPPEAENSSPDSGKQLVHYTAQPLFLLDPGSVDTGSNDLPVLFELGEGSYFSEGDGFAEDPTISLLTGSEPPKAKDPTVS

CCCCTA: the binding signal was 1.38 fold enrichment (6-mer frequency, TF over GST control) in assay [1]; 1.02 fold enrichment (6-mer frequency, TF over GST control) in assay [2]; 1.25 fold enrichment (6-mer frequency, TF over GST control) in assay [3]; 1.3 fold enrichment (6-mer frequency, TF over GST control) in assay [4]; 1.15 fold enrichment (6-mer frequency, TF over GST control) in assay [5]; 1.1 fold enrichment (6-mer frequency, TF over GST control) in assay [6].

As for AGCAAA, the binding signal is 1.04 fold enrichment (6-mer frequency, TF over GST control) in assay [1]; 1.18 fold enrichment (6-mer frequency, TF over GST control) in assay [2]; 1.21 fold enrichment (6-mer frequency, TF over GST control) in assay [4]; 1.05 fold enrichment (6-mer frequency, TF over GST control) in assay [5]; 1 fold enrichment (6-mer frequency, TF over GST control) in assay [6].

Consider ATAATG, for which the binding signal was 1.22 fold enrichment (6-mer frequency, TF over GST control) in assay [1]; 1.25 fold enrichment (6-mer frequency, TF over GST control) in assay [2]; 1.21 fold enrichment (6-mer frequency, TF over GST control) in assay [3]; 1.03 fold enrichment (6-mer frequency, TF over GST control) in assay [4]; 1.52 fold enrichment (6-mer frequency, TF over GST control) in assay [5]; 1.07 fold enrichment (6-mer frequency, TF over GST control) in assay [6].

With CGACTG, the binding signal in assay [1] was 1.02 fold enrichment (6-mer frequency, TF over GST control); in assay [2] it was 1.02 fold enrichment (6-mer frequency, TF over GST control); in assay [3], 1 fold enrichment (6-mer frequency, TF over GST control); in assay [6] it was 1.04 fold enrichment (6-mer frequency, TF over GST control).

On to TCGTAT, for which the binding signal was 1.01 fold enrichment (6-mer frequency, TF over GST control) in assay [1]; 1.06 fold enrichment (6-mer frequency, TF over GST control) in assay [2]; 1.06 fold enrichment (6-mer frequency, TF over GST control) in assay [3]; 1.05 fold enrichment (6-mer frequency, TF over GST control) in assay [4]; 1.09 fold enrichment (6-mer frequency, TF over GST control) in assay [5]; 1.01 fold enrichment (6-mer frequency, TF over GST control) in assay [6].

On to CGAAGG, for which the binding signal in assay [2] is 1.31 fold enrichment (6-mer frequency, TF over GST control); in assay [3] it was 1.08 fold enrichment (6-mer frequency, TF over GST control).

For the sequence TGTAAG, the binding signal was 1.11 fold enrichment (6-mer frequency, TF over GST control) in assay [1]; 1.09 fold enrichment (6-mer frequency, TF over GST control) in assay [2]; 1.22 fold enrichment (6-mer frequency, TF over GST control) in assay [3]; 1.3 fold enrichment (6-mer frequency, TF over GST control) in assay [4]; 1.32 fold enrichment (6-mer frequency, TF over GST control) in assay [5]; 1.11 fold enrichment (6-mer frequency, TF over GST control) in assay [6].

In the case of GACTTA, the binding signal in assay [2] was 1.34 fold enrichment (6-mer frequency, TF over GST control); in assay [3] it was 1.08 fold enrichment (6-mer frequency, TF over GST control); in assay [5], 1.93 fold enrichment (6-mer frequency, TF over GST control).

For GTACGA, the binding signal is 1.02 fold enrichment (6-mer frequency, TF over GST control) in assay [3]; 1.11 fold enrichment (6-mer frequency, TF over GST control) in assay [4]; 1.03 fold enrichment (6-mer frequency, TF over GST control) in assay [6].

As to TGCAGC, the binding signal was 1.07 fold enrichment (6-mer frequency, TF over GST control) in assay [1] and 1.22 fold enrichment (6-mer frequency, TF over GST control) in assay [3].

For the sequence AGTCCC, the binding signal was 1.01 fold enrichment (6-mer frequency, TF over GST control) in assay [1]; 1.06 fold enrichment (6-mer frequency, TF over GST control) in assay [3]; 1.11 fold enrichment (6-mer frequency, TF over GST control) in assay [4]; 1.06 fold enrichment (6-mer frequency, TF over GST control) in assay [6].

For CGCCCA, the binding signal was 1.04 fold enrichment (6-mer frequency, TF over GST control) in assay [1] and 1.06 fold enrichment (6-mer frequency, TF over GST control) in assay [3].

In the case of CAATGT, the binding signal in assay [1] is 1.01 fold enrichment (6-mer frequency, TF over GST control); in assay [3] it was 1.13 fold enrichment (6-mer frequency, TF over GST control).

As to AGCTCG, the binding signal in assay [1] was 1.04 fold enrichment (6-mer frequency, TF over GST control); in assay [2] it was 1.02 fold enrichment (6-mer frequency, TF over GST control).

As for GCAATC, the binding signal in assay [2] was 1.01 fold enrichment (6-mer frequency, TF over GST control); in assay [5], 1 fold enrichment (6-mer frequency, TF over GST control).
